Assay [1] is described as follows: growth inhibition of DIPG glioma cells, dose response, cell-based, SU-DIPG-XVII, MIPE5.0, CellTiter-Glo, qHTS (AID 1347060; cut-off not given, nearly all actives have AC50 up to about 26 µM;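 on AC50: cells exposed to compound for 48 hours before viability readout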). The note with it: SU-DIPG-XVII viability, CellTiter-Glo ATP luminescence. Background: ATP-based viability assays read luminescence as a measure of living cells.
The nature of assay [2]: JHH-DIPG-1 glioma cell viability, MIPE5.0 library, CellTiter-Glo luminescence, qHTS (AID 1347067; cut-off not given, nearly all actives have AC50 up to about 26 µM;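 further: cells exposed to compound for 48 hours before readout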). The following applies: JHH-DIPG-1 glioma viability, CellTiter-Glo ATP luminescence.
The nature of assay [3]: SU-DIPG-XXV glioma cell viability, MIPE5.0 library, qHTS (AID 1347068; cut-off not given, nearly all actives have IC50 up to about 30 µM;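 on IC50: cells exposed to compound for 48 hours before viability readout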).
Assay [4] in a line: viability loss in pontine glioma line – cell-based, SU-DIPG-XXV, MIPE5.0, CellTiter-Glo, qHTS, dose response (AID 1347065; cut-off not given, nearly all actives have AC50 up to about 26 µM;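 further: cells exposed to compound for 48 hours before ATP readout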). The note with it: CellTiter-Glo ATP luminescence.
Assay [5] is described as follows: ovarian cancer cell viability with rucaparib, profiling panel, oncology-focused library, rucaparib conditional (AID 1508598). The following applies: patient-derived ovarian cancer cells, CellTiter-Glo viability, 144 h, stronger effect = lower value.
The nature of assay [6]: sensitizers of A549 cells to miR-34 induction, primary screen, imaging, A549 dox-inducible miR-34, nuclei and caspase counts (AID 1347080;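 active means compounds whose cell count with miR-34 switched on is under 0.7 times the count with it off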). The following applies: A549 miR-34 inducible, Hoechst nuclei count, 48 h.
Assay [7] in a line: survival rescue of mitochondrial mutant cells in low glucose, primary screen, MELAS cybrids, Rieske KO mouse fibroblasts, CellTiter-Glo (AID 1508586;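 active means mean z-score across replicates of 1.96 or higher in either the MELAS or the Rieske mutant cell line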;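 further: z relative to plate mean and SD of compound and empty wells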).
Assay [8] in a line: SU-DIPG-VI glioma cell viability, MIPE4.0 library, CellTiter-Glo luminescence, qHTS (AID 1347066; cut-off not given, nearly all actives have AC50 up to about 30 µM;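 further: cells exposed to compound for 48 hours before readout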). The note with it: CellTiter-Glo ATP luminescence.

Inconclusive results are not listed. Activity calls are given as the source filed them.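 How the source made its calls, unless noted: active means normalized viability below 100% at a tested concentration; inactive means the rest.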

The source of these data is PubChem BioAssay.

What is called AC50 is the concentration giving half of the maximal activity seen. Usually IC50 stands for the point on the concentration scale where inhibition reaches its midpoint. Broadly, the viability is a read-out of living cells in per cent, often relative to untreated cells.

On to `O=C(Nc1ccnc(NC(=O)C2CC2)c1)c1c(Cl)cccc1Cl`, for which the AC50 is 9.34 µM (active) in assay [1] and 2.63 µM (active) in assay [2]. The IC50 in assay [3] was 7.42 µM (active).

Turning to `O=C(O)CCNc1cc(N2CCc3ccccc3CC2)nc(-c2cccnc2)n1`, the result in assay [1], in assay [2] and in assay [3] was inactive.

Turning to `CN[C@H]1CN(c2ccc3c(=O)c(C(=O)O)cn(-c4nccs4)c3n2)C[C@@H]1OC`, the AC50 is 0.762 µM (active) in assay [1] and 4.28 µM (active) in assay [4]. In addition, the viability in assay [5] (at 0.000305 µM, OCI-C5x cells, with rucaparib 10 µM, 100% = cells with rucaparib alone) is 118% (inactive); in assay [5] (at 0.000305 µM, OCI-C5x cells, without rucaparib), 108% (inactive); in assay [5] (at 0.000305 µM, OCI-P5x cells, with rucaparib 20 µM, 100% = cells with rucaparib alone), 98.3% (active); in assay [5] (at 0.000305 µM, OCI-P5x cells, without rucaparib), 105% (inactive); in assay [5] (at 0.00122 µM, OCI-C5x cells, with rucaparib 10 µM, 100% = cells with rucaparib alone) it was 121% (inactive); in assay [5] (at 0.00122 µM, OCI-C5x cells, without rucaparib), 111% (inactive). For the same compound, the viability was 92.3% (active) in assay [5] (at 0.00122 µM, OCI-P5x cells, with rucaparib 20 µM, 100% = cells with rucaparib alone); 97.9% (active) in assay [5] (at 0.00122 µM, OCI-P5x cells, without rucaparib); 107% (inactive) in assay [5] (at 0.00488 µM, OCI-C5x cells, with rucaparib 10 µM, 100% = cells with rucaparib alone); 103% (inactive) in assay [5] (at 0.00488 µM, OCI-C5x cells, without rucaparib); 100% (inactive) in assay [5] (at 0.00488 µM, OCI-P5x cells, with rucaparib 20 µM, 100% = cells with rucaparib alone); 98.6% (active) in assay [5] (at 0.00488 µM, OCI-P5x cells, without rucaparib). Also, the viability in assay [5] (at 0.0195 µM, OCI-C5x cells, with rucaparib 10 µM, 100% = cells with rucaparib alone) is 110% (inactive); in assay [5] (at 0.0195 µM, OCI-C5x cells, without rucaparib), 110% (inactive); in assay [5] (at 0.0195 µM, OCI-P5x cells, with rucaparib 20 µM, 100% = cells with rucaparib alone), 93.2% (active); in assay [5] (at 0.0195 µM, OCI-P5x cells, without rucaparib) it was 95.3% (active); in assay [5] (at 0.0781 µM, OCI-C5x cells, with rucaparib 10 µM, 100% = cells with rucaparib alone), 110% (inactive); in assay [5] (at 0.0781 µM, OCI-C5x cells, without rucaparib), 92.5% (active). For the same compound, the viability in assay [5] (at 0.0781 µM, OCI-P5x cells, with rucaparib 20 µM, 100% = cells with rucaparib alone) is 91.4% (active); in assay [5] (at 0.0781 µM, OCI-P5x cells, without rucaparib), 91.4% (active); in assay [5] (at 0.313 µM, OCI-C5x cells, with rucaparib 10 µM, 100% = cells with rucaparib alone), 143% (inactive); in assay [5] (at 0.313 µM, OCI-C5x cells, without rucaparib), 119% (inactive); in assay [5] (at 0.313 µM, OCI-P5x cells, with rucaparib 20 µM, 100% = cells with rucaparib alone), 79.7% (active); in assay [5] (at 0.313 µM, OCI-P5x cells, without rucaparib), 62.5% (active). Moreover, the viability in assay [5] (at 1.25 µM, OCI-C5x cells, with rucaparib 10 µM, 100% = cells with rucaparib alone) is 154% (inactive); in assay [5] (at 1.25 µM, OCI-C5x cells, without rucaparib), 118% (inactive); in assay [5] (at 1.25 µM, OCI-P5x cells, with rucaparib 20 µM, 100% = cells with rucaparib alone), 63.6% (active); in assay [5] (at 1.25 µM, OCI-P5x cells, without rucaparib), 41.5% (active); in assay [5] (at 5 µM, OCI-C5x cells, with rucaparib 10 µM, 100% = cells with rucaparib alone), 9.22% (active); in assay [5] (at 5 µM, OCI-C5x cells, without rucaparib), 12.6% (active). Moreover, the viability in assay [5] (at 5 µM, OCI-P5x cells, with rucaparib 20 µM, 100% = cells with rucaparib alone) is 9.42% (active); in assay [5] (at 5 µM, OCI-P5x cells, without rucaparib), 6.69% (active).

Turning to `Nc1nccn2c(C3CCC(C(=O)O)CC3)nc(-c3cc4cccc(Cl)c4[nH]3)c12` (stereo not drawn), the AC50 in assay [1] was 4.17 µM (active); in assay [4], 2.63 µM (active). Moreover, the outcome in assay [3] was inactive.

`O=C(/C=C/N1C[C@H]2C[C@@H]1CN2c1ccccn1)c1ccccc1O`: the compound was called inactive in assay [1] and in assay [2].

As for `C/C(=C\c1csc(C)n1)[C@@H]1C[C@@H]2O[C@]2(C)CCC[C@H](C)[C@H](O)[C@@H](C)C(=O)C(C)(C)[C@@H](O)CC(=O)N1`, the AC50 in assay [1] was 0.0148 µM (active); in assay [4], 0.0118 µM (active). Moreover, the IC50 in assay [3] was 3.32 µM (active).

Consider `[2H]C([2H])(Nc1nc(-c2ccccc2C([2H])(C([2H])([2H])[2H])C([2H])([2H])[2H])ncc1C)c1ccc(-n2ccnn2)cc1`, for which the compound was called inactive in assay [1], in assay [4] and in assay [3].

For `CCCc1cc(C)[nH]c(=O)c1CNC(=O)c1cc(-c2ccc(N3CCN(C(C)C)CC3)nc2)cc2c1cnn2C(C)C`, the figures for the AC50 in assay [1], in assay [4] and in assay [2] were 26.3 µM (active), 20.9 µM (active) and 14.8 µM (active), respectively. In addition, the fold change in assay [6] (stronger effect = lower value, cell number ratio, induced over uninduced) was 0.939 (inactive); in assay [6] (measured here: relative caspase fold change +Dox/-Dox), 0.565. Besides, the cell count in assay [6] (measured here: total cells with miR-34 induction, stronger effect = lower value) worked out at 6600; in assay [6] (measured here: total cells without miR-34 induction) it was 7030. Besides, the z-score was 0.696 (inactive) in assay [7] (MELAS cybrid survival, CellTiter-Glo 48 h, stronger effect = higher value) and -0.809 in assay [7] (Rieske KO mouse fibroblast survival, CellTiter-Glo 72 h).

Regarding `CCCC1OC2C[C@H]3[C@@H]4CCC5=CC(=O)C=C[C@]5(C)[C@H]4C(O)C[C@]3(C)[C@]2(C(=O)CO)O1` (stereo partly drawn), the compound was called inactive in assay [1], in assay [8] and in assay [3].
